A selection: hits, their analogues and other compounds. The true share with any hit is near 10%.
HEK cytotox: kills HEK 293 cells; HEK 293 viability, ATP luminescence (CellTiter-Glo), 48-72 h; Potency, µM (doses to about 115 µM), without a hit: top-dose activity change, negative = cytotoxicity, usual class: inhibitors; 94,000 compounds, 6.6% hits; AID 1345083; further: nearly all actives have a fitted effect of over 60% in size
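ATP-coupled CellTiter-Glo luminescence served as viability read-out, recorded 10 min after reagent addition at room temperature. HEK 293 cells, 250 cells/well, had been incubated with pintool-transferred compound for 48 or 72 hr at 37 degree Celsius.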
hNpr1 antagonist: human Npr1 receptor antagonism; HEK293 hNpr1 GloSensor cGMP, ANP-stimulated luminescence; P16066; 76,000 compounds, 1.6% hits; AID 1347048; Potency, µM (series often up to 46.3 µM), without a hit: top-dose activity change, negative = inhibition, usual class: inhibitors; calls by dose curve; further: nearly all actives have a fitted effect of over 60% in size
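HEK293 cells stably expressing human Npr1 and cGMP GloSensor pGS-40F, loaded 2 h with 2% GloSensor reagent, given compound 30 min at room temperature. Luminescence read before and 20 min after 0.1 nM hNppA.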
GPT2 inh: blocks human glutamate pyruvate transaminase 2; Q8TD30; Recombinant GPT2, coupled pyruvate oxidase/HRP Amplex Red fluorescence; Potency, µM (titrated, usually from 57.7 µM), without a hit: top-dose activity change, negative = inhibition, actives largely listed as inhibitors; 100,000 compounds, 0.25% hits; further: nearly all actives have a fitted effect of over 60% in size
Target sequence (Q8TD30 whole entry, looked up): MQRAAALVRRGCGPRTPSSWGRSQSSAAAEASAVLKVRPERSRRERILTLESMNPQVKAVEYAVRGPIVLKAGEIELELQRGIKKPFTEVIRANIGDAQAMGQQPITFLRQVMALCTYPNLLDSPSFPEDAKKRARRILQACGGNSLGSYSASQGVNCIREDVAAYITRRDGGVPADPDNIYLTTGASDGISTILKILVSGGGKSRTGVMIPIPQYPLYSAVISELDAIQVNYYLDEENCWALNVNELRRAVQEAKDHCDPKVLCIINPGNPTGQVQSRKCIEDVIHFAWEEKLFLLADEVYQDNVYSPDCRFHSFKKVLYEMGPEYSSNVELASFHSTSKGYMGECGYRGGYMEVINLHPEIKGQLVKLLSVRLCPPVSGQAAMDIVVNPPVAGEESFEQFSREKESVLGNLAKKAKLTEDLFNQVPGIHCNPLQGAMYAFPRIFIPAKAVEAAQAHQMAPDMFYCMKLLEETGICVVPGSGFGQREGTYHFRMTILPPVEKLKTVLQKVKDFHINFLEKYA
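Recombinant GPT2 (10ng/uL) with 250uM a-KG and 2mM L-alanine, 30 min at room temperature, in HEPES pH 7.5 buffer. Pyruvate detected by pyruvate oxidase/HRP/Amplex Red fluorescence after 30 min in the dark; AOA (50uM) as positive control.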
NIH3T3 tox: kills NIH 3T3 cells. AID 1345082. NIH 3T3 viability, CellTiter-Glo ATP luminescence, 48-72 h. Potency, µM (highest dose often 96.7 µM), inactives show at the top dose activity change, negative = cytotoxicity, most hits filed as inhibitors. 94,000 compounds, 4.3% hits; further: nearly all actives have a fitted effect of over 55% in size
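Cells were seeded at 400 per well, treated with pin-transferred compound, and kept 48 or 72 hr at 37 °C before CellTiter-Glo addition and luminescence imaging of cellular ATP.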
Luciferase inh: inhibitors of firefly (Photinus pyralis) luciferase. purified P. pyralis luciferase, luminescence, biochemical. Potency, µM (highest dose often 115 µM), most hits filed as inhibitors. 76,000 compounds, 2.5% hits; further: nearly all actives have a fitted effect of over 65% in size
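Purified 10nM P. pyralis luciferase with 10uM D-luciferin and 10uM ATP in 50mM Tris acetate pH 7.5, 10mM Mg acetate, 0.01% Tween-20, 0.05% BSA. qHTS titration; luminescence read by CCD imager.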
* = called active by the depositor; i = inactive; ? = inconclusive; . = not tested or not shown; [ ] = remark or other dose. Unless noted, the call rests on the fitted dose curve; in most records, active means well fitted curve in the direction sought with a large enough effect; inconclusive means small, poorly fitted or top-dose-only effect, or another doubt; inactive means no such curve, though single readings can be large; an effect the other way counts as inactive or inconclusive. On the % scale 0 is the no-effect control and ±100 the full control effect; potency means the concentration at half of the fitted maximal effect.

SMILES	HEK cytotox	hNpr1 antagonist	GPT2 inh	NIH3T3 tox	Luciferase inh
O=C(C[C@@H]1CCNC[C@@H]1Cc1cc(-c2ccccc2)on1)NCc1cccnc1	-14.8%[172 µM]	2.4%[70.6 µM]	i	3.1%[174 µM]	i
COc1cncc(Nc2cnc3ccc(N(C)Cc4ccc(F)cc4)nn23)c1	?	?	?	?	i
Cc1csc(NC(=O)c2nc3c(o2)CCN(CC2CC2)CC3)n1	-5.1%[172 µM]	-4.7%[70.6 µM]	-3.4%[88.5 µM]	?	17.8µM*
CCCNC(=O)NC[C@@H]1C=C(C)[C@H](Cc2nc3nc(OC)ccc3[nH]2)C[C@H]1C(C)C	63.1µM*	-19.4%[70.6 µM]	-12.4%[88.5 µM]	89.1µM*	i
Cc1noc(C)c1[S+](=O)([O-])N1CCCC(C(=O)N2CCC(c3nc4ncccc4[nH]3)CC2)C1 (stereo not given)	-6.9%	.	-10.2%	-17.2%	.
COCCNC(=O)Cc1c[nH]c2ncc(-c3ccccc3)cc12	-16.5%[172 µM]	-0.3%[70.6 µM]	i	?	i
COC1CN(c2cccc(F)c2)C12CCN(C(=O)C1CCC1)CC2 (stereo not given)	?	2.8%	i	-19.4%	i
O=C1c2c(nc(COc3ccc(F)cc3)n2Cc2ccccc2)NCCN1CCOc1ccccc1	?	?	-0.4%	?	i
O=C(c1ccc(F)c(F)c1)N1CCCC(n2cc(-c3nc(-c4ccccc4)no3)nn2)C1 (stereo not given)	44.7µM*	11.2µM*	-9.6%	?	?
O=C(CC1CCCCC1)NC1CCN(c2cnn(Cc3ccccc3)c(=O)c2)CC1	-21.5%	1.1%	i	-6.4%	i
Cc1nnc(-c2cc(Nc3cccc(N(C)C)c3)ccn2)n1Cc1ccccc1	?	-15.9%[70.6 µM]	i	?	i
COc1ccc(N2CC(c3noc(-c4ccc(C)c(C)c4)n3)CC2=O)cc1OC (stereo not given)	?	-2.1%	i	-10.4%	i
O=C(c1cc(Cl)ccc1F)N1CCCC(n2cc(-c3nc(-c4ccccc4)no3)nn2)C1 (stereo not given)	31.6µM*	15.8µM*	i	?	?
COc1ccc(-c2cc(-c3ccc(F)cc3OC)cn3cncc23)cc1	?	-4.7%[70.6 µM]	?	?	i
Nc1nc(C2CC(O)C2)cc(N2CCC(OCc3ccccn3)CC2)n1 (stereo not given)	1.6%	1.9%	-9.2%	?	i
C#CCNC(=O)c1nc(C(C)(C)C)c2cnccn12	-25.7%[172 µM]	.	i	?	.
CN1CCC2(C1)CN(CC1CCOCC1)c1ccc(C(=O)NCCc3ccccc3)cc12 (stereo not given)	?	7.5%[70.6 µM]	i	?	i
O=C(CCn1ccn2nc3c(c2c1=O)CCCC3)N1CCN(c2ccc(F)cc2)CC1	?	-15.1%	i	?	i
CCO[C@H]1CN(C(=O)c2cc(-c3ccc(OC)cc3)n[nH]2)C[C@@H]1O	-13.2%	3.1%	2.7%	-27.4%	i
CC(C)c1ccc([S+](=O)([O-])c2nnn3c2nc(NCc2ccncc2)c2ccccc23)cc1	50.1µM*	.	i	39.8µM*	.
OCC1CN(Cc2ccc(Br)cc2)CC12CCNCC2 (stereo not given)	39.8µM*	-5.3%	-9.5%	39.8µM*	i
CCCCc1ccc(NC(=O)CN2C(=O)NC(c3ccc(C)cc3)C3=C2COC3=O)cc1 (stereo not given)	44.7µM*	-14.1%	i	?	i
COCCNC(=O)C1(C)CCc2cnc(Nc3ccccc3)nc21 (stereo not given)	?	5.0%[70.6 µM]	i	79.4µM*	i
Cc1cn2nnc(C(=O)NCc3ccc4c(c3)OCO4)c2c(=O)[nH]1	7.1%	2.0%	-1.8%	4.1%	39.8µM*
CC(=O)NC1(C)CCN(Cc2ccc(-c3cccc(F)c3)cc2)C1 (stereo not given)	?	-14.6%[70.6 µM]	4.4%[88.5 µM]	89.1µM*	i
SMILES	HEK cytotox	hNpr1 antagonist	GPT2 inh	NIH3T3 tox	Luciferase inh
O=C(NC1CCCN(c2cc(-c3ccc(F)cc3)[nH]n2)C1)c1cccc(F)c1 (stereo not given)	31.6µM*	-8.5%	-1.8%	?	i
O=C(NCc1ccccc1)C1CCCN(Cc2cccc(-c3cccs3)c2)C1 (stereo not given)	?	.	.	31.6µM*	.
COc1ccc(Nc2ccnc(N3CCC(NC(=O)c4ccccc4F)CC3)n2)cc1	50.1µM*	.	-1.6%	?	.
COc1ccccc1CN1CCC2(CC1)OC(=O)N(Cc1ccccc1)C2(C)c1ccccc1 (stereo not given)	50.1µM*	-12.2%	-5.6%	?	i
O=C1CCCN1c1ccc(Cn2ccn3nc(-c4ccc(F)cc4)c(CO)c3c2=O)cc1	?	-25.2%	i	-9.3%	i
CCc1cc(CNC(=O)c2cc(Cn3c(C)nc4ccccc43)[nH]n2)on1	?	-23.7%	-5.7%	?	i
O=C(c1cnccn1)N1CCC(Oc2ccccc2-c2nc(-c3ccccc3)no2)C1 (stereo not given)	?	1.6%	4.5%	?	?
O=C(NCc1cccnc1)c1cc(CN2CCC(Cc3ccccc3)CC2)on1	-28.4%	-6.6%	4.8%	31.6µM*	i
CCOC(=O)C1=CN(CC(=O)Nc2ccccc2CC)S(=O)(=O)N=C1C	-13.3%	-14.2%	i	-17.1%	i
O=C1NCCCCCCN(C(=O)CCC2CCCC2)[C@H]2C[C@H](c3nc(Cc4ccccc4)no3)C[C@@H]12	31.6µM*	-7.7%	i	?	i
CC1(C(=O)NCC2CC2)CCCc2cnc(Nc3ccccc3)nc21 (stereo not given)	?	-24.6%[70.6 µM]	1.8%[88.5 µM]	?	i
O=C(NCc1ccccc1C(F)(F)F)C1CCCN(c2cnn(Cc3ccccc3)c(=O)c2)C1 (stereo not given)	44.7µM*	-19.4%	i	?	i
CC(C)NC(=O)c1cc(-c2cccc(C(F)(F)F)c2)c2cccn2n1	35.5µM*	.	i	?	.
CCOc1ccccc1C(=O)N1CCC2(CC1)NC(=O)N(c1cccc(Cl)c1)N2	31.6µM*	-6.1%	?	?	i
Cc1ccc([S+](=O)([O-])N2CCCC(C(=O)N3CCC(c4nc5ncccc5[nH]4)CC3)C2)cc1 (stereo not given)	50.1µM*	.	i	?	.
Cc1noc([C@@H]2CN(CC3CCCCC3)C[C@H]2CO)n1	-15.7%	-0.2%	3.5%	i	i
CN(C)[C@@H]1CN(C(=O)c2ccccc2F)CC[C@]1(O)c1ccccc1	-2.4%	-2.5%	i	1.1%	i
Cc1oc(C(O)c2ccccc2F)nc1C(=O)Nc1ccccc1 (stereo not given)	?	-29.5%[70.6 µM]	3.6%[88.5 µM]	?	?
